Laboratory results reported in PubChem BioAssay AID694 (Emory University Molecular Libraries Screening Center, 2007).
Screen size: about 1,300 compounds; about 25 (2%) were called active. No rule for the calls is given here. The sample as a whole holds a higher share of actives than the screen did.

Target: Estrogen receptor (Homo sapiens) (UniProt P03372)
Assay: blockers of coactivator recruitment to ERα – biochemical, LOPAC library, TR-FRET, primary screen (AID 694);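 also: receptor was agonist-bound with estradiol present during the assay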
Settings: TR-FRET ERalpha-coactivator peptide binding, stronger effect = higher value

Estrogen receptor (Homo sapiens), sequence (P03372 whole entry, looked up): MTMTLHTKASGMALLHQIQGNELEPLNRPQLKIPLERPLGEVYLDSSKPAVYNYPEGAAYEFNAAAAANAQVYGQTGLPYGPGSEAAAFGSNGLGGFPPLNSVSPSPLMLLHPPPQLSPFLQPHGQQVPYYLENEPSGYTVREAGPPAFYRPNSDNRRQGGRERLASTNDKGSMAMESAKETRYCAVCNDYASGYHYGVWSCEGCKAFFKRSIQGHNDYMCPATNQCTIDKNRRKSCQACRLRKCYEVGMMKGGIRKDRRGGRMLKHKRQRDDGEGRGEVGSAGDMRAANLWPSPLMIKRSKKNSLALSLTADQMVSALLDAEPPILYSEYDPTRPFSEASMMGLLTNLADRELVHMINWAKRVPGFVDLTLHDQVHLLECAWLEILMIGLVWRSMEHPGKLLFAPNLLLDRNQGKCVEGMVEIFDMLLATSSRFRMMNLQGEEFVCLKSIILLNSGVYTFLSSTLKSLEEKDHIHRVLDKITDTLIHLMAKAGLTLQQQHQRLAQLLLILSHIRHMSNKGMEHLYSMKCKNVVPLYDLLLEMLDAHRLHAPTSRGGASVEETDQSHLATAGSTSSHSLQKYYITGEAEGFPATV

Compound | inhibition (at 45 µM) | inhibition (inhibition, at 15 µM)
Cc1cccc(/C=C/c2ccccc2)n1 | 4.39% (inactive) | 12.3%
O=c1c2ccccc2nc2n1CCc1c-2[nH]c2ccccc12 | 2.93% (inactive) | 1.11%
O=C(O)CCC(NC(=O)c1ccccc1C(=O)O)C(=O)O (stereo unspecified) | -0.22% (inactive) | 0.4%
COc1ccc(CCNC[C@@H](O)c2ccc(O)cc2)cc1OC | 1.27% (inactive) | 1.3%
CCCCCCCCCCCCC/C=C/C(O)C(N)CO (stereo unspecified) | 17.6% (inactive) | -17.3%
COc1cc(C(=O)OCCCN2CCCN(CCCOC(=O)c3cc(OC)c(OC)c(OC)c3)CC2)cc(OC)c1OC | -2.88% (inactive) | -1.75%
NC[C@@H]1O[C@H](C23CC4CC(CC(C4)C2)C3)Cc2c1ccc(O)c2O | 6.83% (inactive) | -1.93%
CN(CCOc1ccc(C[C@H](Nc2ccccc2C(=O)c2ccccc2)C(=O)O)cc1)c1ccccn1 | 2.05% (inactive) | 2.17%
O=C1c2c(O)cc(O)cc2OC(c2ccc(O)c(O)c2)C1O (stereo unspecified) | 7.88% (inactive) | 5.23%
COc1ccccc1N1CCN(CCN(C(=O)c2ccc(I)cc2)c2ccccn2)CC1 | 10.1% (inactive) | 2.05%
C=Cc1c(C)c2cc3[nH]c(cc4nc(cc5nc(cc1[nH]2)C(C)=C5CCC(=O)O)C(CCC(=O)O)=C4C)c(C)c3C=C | 93.6% [fluorescence artefact?] (active) | 73.7%
CCCCN1CCC(COC(=O)c2cc(Cl)c(N)c3c2OCCO3)CC1 | -8.8% (inactive) | -4.44%
COc1ccccc1N1CCN(CCN(C(=O)c2ccc(F)cc2)c2ccccn2)CC1 | -4.33% (inactive) | 1.39%
OCC1NCC(O)C(O)C1O (stereo unspecified) | -2.36% (inactive) | -2.41%
CSc1nc(N)c2ncn([C@@H]3O[C@H](COP(=O)(O)OP(=O)(O)O)[C@H](O)C3O)c2n1 (stereo partly specified) | 2.87% (inactive) | -1.28%
S=C(S)OC1CC2CC1C1CCCC21 (stereo unspecified) | -5.42% (inactive) | 6.45%
CCCCCN(CCCCC)C(=O)C(CCC(=O)O)NC(=O)c1ccc(Cl)c(Cl)c1 (stereo unspecified) | 0.49% (inactive) | 8.19%
Cc1nc(N=Nc2ccc(S(=O)(=O)O)cc2S(=O)(=O)O)c(COP(=O)(O)O)c(C=O)c1O | -1.62% (inactive) | 2.87%
CNC(=O)Oc1ccc2c(c1)[C@]1(C)CCN(C)[C@@H]1N2C | -8.56% (active) | 56.6%
Nc1c(S(=O)(=O)O)cc(Nc2ccc(Nc3nc(Cl)nc(Nc4ccc(S(=O)(=O)O)cc4)n3)c(S(=O)(=O)O)c2)c2c1C(=O)c1ccccc1C2=O | 75.2% [fluorescence artefact?] (active) | 58.5%
CC(=O)O[C@H]1CC2(C)[C@@H](C[C@@H](O)[C@H]3[C@@]4(C)CC[C@@H](O)[C@@H](C)[C@@H]4CC[C@@]32C)C1=C(CCC=C(C)C)C(=O)O (stereo partly specified) | 80.4% (inactive) | 14.2%
C[N+](C)(C)CCOC(=O)CCC(=O)OCC[N+](C)(C)C | -6.43% (inactive) | 0.18%
N=c1nc(N2CCCCC2)cc(N)n1O | 2.01% (inactive) | -3.53%
CC1(C)CCC2=C(O1)c1ccccc1C(=O)C2=O | 0.18% (inactive) | -0.19%
COC(=O)c1c(-c2cc(OC)c(OC)c(OC)c2)c2ccnc(OCc3ncccn3)c2c(=O)n1Cc1ccnc(C)c1 | -0.01% (inactive) | 7.82%
N[C@@H](CCCC(=O)O)C(=O)O | -21.2% (active) | 50.5%

Compound | inhibition (at 45 µM) | inhibition (inhibition, at 15 µM)
CC[C@@H](C)[C@H]1O[C@]2(CC[C@@H]1C)C[C@@H]1C[C@@H](C/C=C(\C)[C@@H](O[C@H]3C[C@H](OC)[C@@H](O[C@H]4C[C@H](OC)[C@@H](O)[C@H](C)O4)[C@H](C)O3)[C@@H](C)/C=C/C=C3\CO[C@@H]4[C@H](O)C(C)=C[C@@H](C(=O)O1)[C@]34O)O2 | -0.86% (inactive) | 3.41%
O=c1c(O)c(-c2ccc(O)c(O)c2)oc2cc(O)cc(O)c12 | 59.6% (inactive) | 26.6%
CN(C)CCCCSC(=N)N | -2.28% (inactive) | 0.11%
O=S(=O)(c1cccc2c(I)cccc12)N1CCCNCC1 | 21.6% (inactive) | 3.12%
Nc1ncnc2c1ncn2[C@@H]1O[C@H](C(=O)NC2CC2)[C@H](O)C1O (stereo partly specified) | -7.62% (inactive) | -0.92%
Cc1scc2c1N(C(=O)CN1CCN(C)CC1)c1ccccc1NC2=O | -3.58% (inactive) | -4.27%
O=C(O)CCCCCC[C@H]1C(=O)NC(=O)N1CC[C@@H](O)C1CCCCC1 | 4.54% (inactive) | 37.6%
O=[N+]([O-])c1ccc(-c2nc(-c3ccc(F)cc3)c(-c3ccncc3)[nH]2)cc1 | -3.67% (inactive) | -0.79%
Nc1nc2c(nc(Br)n2C2OC3COP(=O)(O)O[C@@H]3C2O)c(=O)[nH]1 (stereo partly specified) | -3.13% (inactive) | -2.06%
CSc1ccc2c(c1)N(CCC1CCCCN1C)c1ccccc1S2 (stereo unspecified) | 13.6% (inactive) | 10.5%
N#C/C(=C\c1ccc(O)c(O)c1)C(=O)c1ccc(O)c(O)c1 | 59.5% [fluorescence artefact?] (active) | 57.3%
COc1cc(C(O)C(=O)O)ccc1O (stereo unspecified) | -7.3% (inactive) | 0.57%
Cc1ccccc1CNc1ncnc2c1ncn2C1OC(CO)C(O)C1O (stereo unspecified) | -2.05% (inactive) | -1.9%
Oc1cc2c(c(Cl)c1O)CCNCC2c1ccccc1 (stereo unspecified) | -1.88% (inactive) | 4.73%
CC(=O)N[C@@H](CS)C(=O)O | -7.68% (inactive) | -8.08%
NCCNC(=O)c1ccc(Cl)cc1 | -1.66% (inactive) | 0.74%
C[N+](C)(C)CCC(=O)c1cccc2ccccc12 | 4.57% (inactive) | 3.36%
NC(N)=NCCCCN=C(N)N | -1.43% (inactive) | 22.8%
Cc1cnc(NC(=O)C2=C(O)c3ccccc3S(=O)(=O)N2C)s1 | 1.42% (inactive) | -3.85%
COc1cccc(OC)c1OCCNCC1COc2ccccc2O1 (stereo unspecified) | 52.7% (inactive) | -0.05%
CCOC(=O)Nc1ccc(NCc2ccc(F)cc2)nc1N | -2.33% (inactive) | -0.39%
O=C(Nc1cccc(C(=O)Nc2ccc(S(=O)(=O)O)c3cc(S(=O)(=O)O)cc(S(=O)(=O)O)c23)c1)Nc1cccc(C(=O)Nc2ccc(S(=O)(=O)O)c3cc(S(=O)(=O)O)cc(S(=O)(=O)O)c23)c1 | -3.86% (inactive) | -2.37%
O=c1[nH]c2cc(C(F)(F)F)ccc2n1-c1cc(C(F)(F)F)ccc1O | 2.02% (inactive) | 1.4%
Cc1cccc(C)c1OCC(N)C(C)C (stereo unspecified) | -0.93% (inactive) | -1.42%
CC(C)(C)c1onc(OCP(=O)(O)O)c1CC(N)C(=O)O (stereo unspecified) | -28.3% (inactive) | -2.65%
CCCCCCCC/C=C\CCCCCCCC(=O)NCCO | 7.02% (inactive) | 9.1%

Compound | inhibition (at 45 µM) | inhibition (inhibition, at 15 µM)
OC[C@H]1O[C@@H](n2cnc3c(NC4CCCCC4)ncnc32)[C@H](O)[C@@H]1O | -1.41% (inactive) | -1.34%
OC[C@H]1O[C@@H](n2cnc3c(N[C@H]4CC5CCC4C5)ncnc32)[C@H](O)[C@@H]1O (stereo partly specified) | -7.11% (inactive) | -3.27%
N[C@@H](CC(=O)O)C(=O)O | -5.55% (inactive) | -8.89%
CN[C@H]1CC[C@@H](c2ccc(Cl)c(Cl)c2)c2ccccc21 | 4.49% (inactive) | 4.91%
NS(=O)(=O)c1cccc2c1c([N+](=O)[O-])cc1nc(O)c(O)nc12 | -0.73% (inactive) | -5.25%
COc1ccccc1CNCCCCCCNCCCCCCCCNCCCCCCNCc1ccccc1OC | 10.9% (inactive) | 6.92%
O=C(Cc1ccc(Cl)c(Cl)c1)OCCN1CCCC1 | -23.1% (inactive) | -1.83%
CCN1CCc2nc(N)oc2CC1 | -3.72% (inactive) | -5.11%
CC(CCc1ccc(O)cc1)NCCc1ccc(O)c(O)c1 (stereo unspecified) | -5.5% (inactive) | 1.1%
OC[C@H]1O[C@@H](n2cnc3cncnc32)[C@H](O)[C@@H]1O | -0.26% (inactive) | -1.71%
Cn1c(=O)c2[nH]c(C3CCCC3)nc2n(C)c1=O | 1.28% (inactive) | -1.01%
CCOC(=O)c1cnc2c(cnn2CC)c1NN=C(C)C | 1.01% (inactive) | -4.69%
CC(C)(C)c1ccc(S(=O)(=O)/C=C/C#N)cc1 | -4.31% (inactive) | -2.91%
Nc1nc(SCc2ccc([N+](=O)[O-])cc2)c2ncn([C@@H]3O[C@H](CO)[C@H](O)C3O)c2n1 (stereo partly specified) | -19.1% (inactive) | -4.91%
CCCCOC(=O)NS(=O)(=O)c1sc(CC(C)C)cc1-c1ccc(Cn2c(CC)nc3c(C)cc(C)nc32)cc1 | 8.38% (inactive) | 2.57%
O=c1cc(O)cc(/C=C/c2ccc(O)c(O)c2)o1 | 5.73% (inactive) | 4.2%
N=C(N)c1ccc(OCCCCCOc2ccc(C(=N)N)cc2)cc1 (tested in a mixture with another compound) | 3.73% (inactive) | 1.26%
CSc1nc(N)c2ncn([C@@H]3O[C@H](COP(=O)(O)OP(=O)(O)OP(=O)(O)O)[C@H](O)C3O)c2n1 (stereo partly specified) | -1.74% (inactive) | -5.35%
Nc1nc2c(ncn2COC(CO)CO)c(=O)[nH]1 | -3.37% (inactive) | -1.7%
CCSC(=N)N | -21.8% (inactive) | 0.66%
CC(C)C[C@H](N)CSSC[C@@H](N)CC(C)C | 0.5% (inactive) | -0.82%
Nc1ncnc2c1nc(Sc1ccc(Cl)cc1)n2C1OC2COP(=O)(O)O[C@@H]2[C@@H]1O (stereo partly specified) | 2.25% (inactive) | -0.54%
N=c1ccn2c(n1)OC1[C@@H](O)[C@@H](CO)O[C@H]12 (stereo partly specified) | -2.34% (inactive) | 1.25%
NC(N)=N[C@@H](CCC(=O)O)C(=O)O | -1.09% (inactive) | 5.9%
Nc1nc(N)c2nc(CNc3ccc(C(=O)NC(CCC(=O)O)C(=O)O)cc3)cnc2n1 (stereo unspecified) | 1.53% (inactive) | -2.57%
CN1CCc2cc(Cl)c(O)cc2[C@@H](c2ccccc2)C1 | 1.68% (inactive) | 0.35%
